Bioassay records from PubChem.
A selection: hits, their analogues and other compounds. The true share with any hit is near 4.1%.
MEKK3 PB1 HTS: raises or lowers MEK5 binding to the human MEKK3 PB1 domain; binding response (% of control), % at 10 µM; Q99759; 290,000 tested, 1.4% active; bead-based flow cytometry, Alexa488-MEK5 binding to MEKK3; actives lie on both sides; 0 = blocked by unlabeled MEK5, 100 = vehicle;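 active = binding response more than 3 SD above or below the average of its plate-row segment, actives on both sides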;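 also: Alexa488 bead fluorescence after subtracting the streptavidin-only scavenger bead signal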
MEKK2mut PB1 HTS: signal of MEK5 binding to mutant human MEKK2 PB1 domain; bead flow cytometry, Alexa488-MEK5 binding to MEKK2 mutant; percent response, % at 10 µM; 290,000 tested, 0.35% active; AID 1530; in the data active = percent response above about 24%, passing the limit was not always enough
CHT allo act: human CHT allosteric activation | Q9GZV3 | CHT-expressing cells, membrane potential dye, choline EC20; stronger effect = higher value; LV-AA mutant CHT in HEK293 cells | B-score at 10 µM | 310,000 tested, 0.49% active | AID 488977;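 active = initial fluorescence not abnormally high and integrated response B-score, plate-corrected, over 3 SD above library mean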
CHT inh: inhibits the human high affinity choline transporter | B-score at 10 µM | AID 488975 | CHT-expressing cells, membrane potential dye, choline response; stronger effect = lower value | 310,000 tested, 0.86% active;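 active = B-score over 3 SD under the library average, and starting fluorescence ratio not unusually high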;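 also: choline stimulus applied at its EC90 after an EC20 pre-addition; B-score computed on integrated fluorescence ratio after choline addition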
Mot1-301 SUMO: inhibitors of SUMOylation pathway: yeast Mot1-301 growth rescue; S. cerevisiae Mot1-301 growth rescue, ATP luminescence, 38.5C; percent above DMSO median, 100 means doubled; growth rescue, % at 18.8 µM; 320,000 tested, 1% active; AID 2716;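 active = every valid replicate shows activation above 250% relative to neutral control wells; inactive = the rest, any valid replicate at or below 250%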
MEKK2wt PB1 HTS: raises or lowers MEK5 binding to wildtype human MEKK2 PB1 domain. bead flow cytometry, Alexa488-MEK5 binding to MEKK2 WT; actives lie on both sides. AID 1531. 290,000 tested, 1.1% active. binding response (% of control), % at 10 µM; in the data active = binding response below about 67% or above about 130%
MEKK2wt confirm: raises or lowers MEK5 binding to wildtype human MEKK2, retest. shares compounds with MEKK3 PB1 HTS. bead flow cytometry, Alexa488-MEK5 binding to MEKK2 WT; actives lie on both sides. binding response (% of control), % at 10 µM. 5,900 tested, 2.4% active. AID 1892; in the data active = binding response below about 16% or above about 210%; inactive = in between
MEKK2mut-MEK5: signal of MEK5 binding to mutant human MEKK2, retest. shares compounds with MEKK3 PB1 HTS. bead flow cytometry, Alexa488-MEK5 binding to MEKK2 mutant. percent response, % at 10 µM. 5,900 tested, 2% active; in the data active = percent response mostly above about 71%, no sharp cut-off; inactive = mostly below about 38%;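 also: higher means compound restores mutant binding toward wildtype level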
MEKK3 confirm: confirmation of inhibitors of MEK5 binding to human MEKK3 | shares compounds with MEKK3 PB1 HTS | binding response (% of control), % at 10 µM | bead flow cytometry, Alexa488-MEK5 binding to MEKK3; stronger effect = lower value | 5,900 tested, 1.8% active;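 active = binding response below 72% of control, or above a set upper limit, though filed actives all read lower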
Each line names hits and unclear results; the compound was inactive in the other large screens (follow-up assays come after a bar, where shown); [ ] = another dose, or the depositor's remark.

CCCCNC(=O)CCC(=O)Nc1ccc2nc(N3CCOCC3)cc(C)c2c1	none
CC1(C)CC2(CCCN(C(=S)Nc3ccccc3)C2)CCO1 (stereo not drawn)	MEKK3 PB1 HTS 128.0 | MEKK2wt confirm inactive | MEKK2mut-MEK5 inactive | MEKK3 confirm inactive
Cc1cc(C)c(NC(=O)C2CCCN2C(=O)NC2CCCCC2)c(C)c1 (stereo not drawn)	MEKK3 PB1 HTS 125 | MEKK2wt confirm inactive | MEKK2mut-MEK5 inactive | MEKK3 confirm inactive
COc1ccccc1N1CCN(C(c2cccs2)C(C)NC(=O)c2ccncc2)CC1 (stereo not drawn)	none
CCO/C=N/Nc1nc(C(F)(F)F)nc2c1cnn2Cc1ccccc1	none
O=C(O)CCNC(=O)/C(=C\C=C\c1ccccc1)NC(=O)c1ccccc1	MEKK3 PB1 HTS 134 (no result: Mot1-301 SUMO) | MEKK2wt confirm inactive | MEKK2mut-MEK5 inactive | MEKK3 confirm inactive
CCCOc1ccc(C2=NNC(=O)CC2)cc1	MEKK3 PB1 HTS 68[inhibitor] (no result: Mot1-301 SUMO) | MEKK2wt confirm inactive | MEKK2mut-MEK5 inactive | MEKK3 confirm inactive
C#CCOCCOCCOCCNc1nc(N2CCN(C(=O)[C@H](CCC(=O)O)n3cc(C(N)Cc4ccc(O)cc4)nn3)CC2)nc(N2CCN(C(=O)[C@H](Cc3cc4ccccc4[nH]3)n3cc(C(N)CC(C)C)nn3)CC2)n1 (stereo partly drawn)	MEKK2wt PB1 HTS 145 | MEKK2wt confirm inactive | MEKK2mut-MEK5 inactive | MEKK3 confirm inactive
C[C@H](c1ccccc1)n1nnc(COCc2ccccc2)c1C#CCOCc1ccccc1	none
Cc1cccc(Nc2c([N+](=O)[O-])cc(C(=O)N3CC(=O)Nc4ccccc43)cc2[N+](=O)[O-])c1	none (no result: Mot1-301 SUMO)
Cc1ccn2c(CNCCn3nc(C)cc3C)c(C(=O)N3CCCCCC3)nc2c1	Mot1-301 SUMO 534
COc1cc(NC(=O)C2=COCCO2)c(OC)cc1Cl	none (no result: MEKK3 PB1 HTS, MEKK2mut PB1 HTS, MEKK2wt PB1 HTS)
Cc1[nH]c2ccccc2c1/C=N/Nc1nc2ccccc2[nH]1	MEKK2wt PB1 HTS 140 | MEKK2wt confirm inactive | MEKK2mut-MEK5 inactive | MEKK3 confirm inactive
CCC(=O)N/N=C/c1ccc(-c2ccc([N+](=O)[O-])cc2)o1	none
O=c1[nH]c(SCc2ccccc2[N+](=O)[O-])nc2nc[nH]c12	MEKK3 PB1 HTS 45[inhibitor] | MEKK2wt confirm inactive | MEKK2mut-MEK5 inactive | MEKK3 confirm inactive
Cc1cc(N/N=C/c2ccc(O)cc2)nc(NS(=O)(=O)c2ccccc2)n1	none
COC(=O)C1=C(C(=O)OC)[C@@H]2N(Cc3ccccc3)c3ccccc3[C@@]23C[C@@H](C(=O)OC)N=C3N1	MEKK2wt PB1 HTS 141 | MEKK2wt confirm inactive | MEKK2mut-MEK5 inactive | MEKK3 confirm inactive
O=C(CSc1ccc2nnc(-c3ccc(F)cc3)n2n1)N1CCCc2ccccc21	MEKK3 PB1 HTS 134 | MEKK2wt confirm inactive | MEKK2mut-MEK5 inactive | MEKK3 confirm inactive
Cc1ccc(S(=O)(=O)NC(=O)Nc2ccc(OC(F)F)cc2)cc1	none
COc1cc(/C=C(/NC(=O)c2ccccc2)C(=O)N2CCN(C)CC2)c([N+](=O)[O-])cc1OC	MEKK3 PB1 HTS 130 | MEKK2wt confirm inactive | MEKK2mut-MEK5 inactive | MEKK3 confirm inactive
O=[N+]([O-])c1cc(/C=N/Nc2nc3ccccc3[nH]2)c(O)cc1O	MEKK3 PB1 HTS 132 | MEKK2wt confirm inactive | MEKK2mut-MEK5 inactive | MEKK3 confirm inactive
COc1ccc(/C(C)=N/NC(=O)CNC(=O)/C=C\c2ccccc2)c(OC)c1	none
Cc1cc(C(=O)C(=O)NC(C)C)c(C)n1-c1ccc([N+](=O)[O-])cc1	MEKK3 PB1 HTS 80[inhibitor] | MEKK2wt confirm inactive | MEKK2mut-MEK5 inactive | MEKK3 confirm inactive
